Assay results as given in PubChem BioAssay AID2205 (University of Pittsburgh Molecular Library Screening Center, 2009).
Hit rate of the full screen: of about 200,000 compounds, about 1,600 (0.8%) were called active.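 How the source made its calls: active means plate Z-score above 3 for both tubulin-high and condensed-nucleus cell shares, with cell loss under 80%, at 10 µM; inactive means the rest, inconclusive results apart.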 What follows is part of a selection rich in actives, with near analogues and random picks from the rest.

Assay: tubulin staining increase by stabilizing compounds – imaging, high-content imaging, primary screen (AID 2205);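 on % tubulin-high responders: anti alpha tubulin signal scored within the nucleus-defined area of each cell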;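 on toxicity: 0% = mean cell density of plate MIN control wells and 100% = no cells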
Settings: HeLa tubulin immunostaining HCS, 24 h, at 10 µM; % Hoechst-high responders: measured here: nuclear condensation Hoechst responders, stronger effect = higher value, share of cells brighter than vehicle mean+2SD; % tubulin-high responders: stronger effect = higher value, share of cells brighter than vehicle mean+2SD; toxicity: measured here: cytotoxicity by cell density

Which results are given for `COc1cccc(-n2c(SCC(=O)NC3CCCCC3)nc3n[nH]c(C)c3c2=N)c1`?
% Hoechst-high responders: 11.3%; % tubulin-high responders: 18.4% (active); toxicity: 62.6%

Which % Hoechst-high responders does the source give for `CCOC(=O)CSC1=C(C#N)C(c2sccc2C)CC(=O)N1` (stereo not given) here?
The % Hoechst-high responders was 46%.

And the % tubulin-high responders?
The % tubulin-high responders was 25.8% (active).

What about the toxicity of the same compound?
The toxicity was 48.2%.

For `CCOc1ccc(C2C(C(=O)NC)=C(C)Nc3nc4ccccc4n32)cc1OC` (stereo not given), which % Hoechst-high responders is on record?
The % Hoechst-high responders was 1.52%.

What about the % tubulin-high responders of the same compound?
Its % tubulin-high responders is 3.35% (inactive).

What about the toxicity of the same compound?
The toxicity was 7.37%.

What does the source list for `CCOc1[nH]n(-c2ccc(Cl)cc2)c(=O)c1C=Nc1ccc(O)cc1`?
% Hoechst-high responders: 12.9%; % tubulin-high responders: 33.2% (active); toxicity: 43.1%

Which results are given for `Nc1ncc(-c2cc3ccccc3oc2=O)s1`?
% Hoechst-high responders: 2.39%; % tubulin-high responders: 5.77% (inactive); toxicity: 5%

With `CCOC(=O)CC(NC(=O)C1c2ccccc2Oc2ccccc21)c1ccc(C)cc1` (stereo not given) as the compound, how does the % Hoechst-high responders read?
The % Hoechst-high responders was 1.91%.

And the % tubulin-high responders?
The % tubulin-high responders was 1.78% (inactive).

What about the toxicity of the same compound?
Its toxicity is 3.3%.

For `CN(CC(=O)NC1CCCC1)S(=O)(=O)c1cnc[nH]1`, which % Hoechst-high responders is on record?
Its % Hoechst-high responders is 1.61%.

What about the % tubulin-high responders of the same compound?
The % tubulin-high responders was 4.66% (inactive).

What about the toxicity of the same compound?
The toxicity was 8.08%.

For `O=S(=O)(c1ccc(F)cc1)N1CCN(C(=S)NCc2ccco2)CC1`, which % Hoechst-high responders is on record?
Its % Hoechst-high responders is 3.02%.

What about the % tubulin-high responders of the same compound?
Its % tubulin-high responders is 4.87% (inactive).

What about the toxicity of the same compound?
Its toxicity is 5.01%.

Which % Hoechst-high responders does the source give for `COc1ccc(C(=O)n2nc(-c3ccc(C)cc3)nc2N)cc1OC` here?
Its % Hoechst-high responders is 34.9%.

And the % tubulin-high responders?
Its % tubulin-high responders is 48.4% (active).

What about the toxicity of the same compound?
The toxicity was 31.5%.

Which % Hoechst-high responders does the source give for `N#CC1=C(N)Oc2c(sc3ccccc23)C1c1ccco1` (stereo not given) here?
Its % Hoechst-high responders is 55.7%.

And the % tubulin-high responders?
The % tubulin-high responders was 24.9% (active).

What about the toxicity of the same compound?
Its toxicity is 32.3%.

Which % Hoechst-high responders does the source give for `Cc1cc(NC(=O)CSc2nc(C(C)C)nc3sc4c(c23)CCC(C)C4)no1` (stereo not given) here?
Its % Hoechst-high responders is 2.02%.

What about the % tubulin-high responders of the same compound?
Its % tubulin-high responders is 5.74% (inactive).

What about the toxicity of the same compound?
Its toxicity is 9.29%.

Which % Hoechst-high responders does the source give for `COC(=O)C1=C(C)OC(N)=C(C#N)C1c1cc(OC)ccc1OC` (stereo not given) here?
The % Hoechst-high responders was 4.1%.

What about the % tubulin-high responders of the same compound?
The % tubulin-high responders was 4.68% (inactive).

What about the toxicity of the same compound?
The toxicity was 10.9%.

For `O=[N+]([O-])c1cccc(Nc2c3ccccc3nc3ccccc23)c1`, which % Hoechst-high responders is on record?
Its % Hoechst-high responders is 32.2%.

And the % tubulin-high responders?
Its % tubulin-high responders is 22% (active).

What about the toxicity of the same compound?
Its toxicity is 46.2%.

Which results are given for `COc1ccc(/C=C/C(=O)OCC(=O)Nc2cccc(Oc3ccccc3)c2)c(OC)c1`?
% Hoechst-high responders: 4.35%; % tubulin-high responders: 1.52% (inactive); toxicity: 2.38%

For `CN(Cc1ccccc1)C(=O)COC(=O)c1ccccc1Nc1ccccc1`, which % Hoechst-high responders is on record?
Its % Hoechst-high responders is 1.59%.

What about the % tubulin-high responders of the same compound?
The % tubulin-high responders was 6.59% (inactive).

And the toxicity?
The toxicity was 4.42%.

Which results are given for `CCOc1ccc(NC(=O)COc2ccc(C(=O)NC3CCCc4ccccc43)cc2OC)cc1` (stereo not given)?
% Hoechst-high responders: 2.51%; % tubulin-high responders: 5.53% (inactive); toxicity: 4.7%

Which results are given for `COc1ccc(C2NC(=S)NC3=C2CCc2ccccc23)cc1OC` (stereo not given)?
% Hoechst-high responders: 3.43%; % tubulin-high responders: 3.22% (inactive); toxicity: 5.09%

With `Cc1cc(NC(=O)CSc2nnc(Nc3ccccc3F)s2)no1` as the compound, how does the % Hoechst-high responders read?
The % Hoechst-high responders was 2.66%.

And the % tubulin-high responders?
Its % tubulin-high responders is 2.72% (inactive).

And the toxicity?
Its toxicity is 6.41%.

Which results are given for `Cc1ccc(-n2c(C)cc(C(=O)CSc3nnc4ccccn34)c2C)cc1`?
% Hoechst-high responders: 2.88%; % tubulin-high responders: 3.52% (inactive); toxicity: 5.15%

What does the source list for `CN(NC(=O)c1ccccc1)c1nc2ccccc2nc1C(F)(F)F`?
% Hoechst-high responders: 38%; % tubulin-high responders: 48.6% (active); toxicity: 33.5%

Which results are given for `CCOc1cccc(/C=N/N2C(=O)CSC2=S)c1O`?
% Hoechst-high responders: 1.52%; % tubulin-high responders: 5.1% (inactive); toxicity: 14.4%

Which % Hoechst-high responders does the source give for `COc1ccc(Nc2oc(-c3ccccc3Cl)nc2C#N)cc1` here?
The % Hoechst-high responders was 19.8%.

What about the % tubulin-high responders of the same compound?
Its % tubulin-high responders is 22.5% (active).

And the toxicity?
Its toxicity is 63.9%.

With `CC(C(=O)NCC1CCCCC1)N(C)Cc1cccc(Cl)c1` (stereo not given) as the compound, how does the % Hoechst-high responders read?
The % Hoechst-high responders was 0.921%.

What about the % tubulin-high responders of the same compound?
Its % tubulin-high responders is 4.54% (inactive).

What about the toxicity of the same compound?
Its toxicity is 21.1%.

With `C/C(CCC(=O)OC[C@H]1O[C@H](C#Cc2ccccc2)C=C[C@@H]1Oc1ccc(C)cc1)=N\OC[C@@H](O)[C@H]1O[C@@H]2OC(C)(C)O[C@@H]2[C@H]1O` as the compound, how does the % Hoechst-high responders read?
Its % Hoechst-high responders is 2.47%.

What about the % tubulin-high responders of the same compound?
The % tubulin-high responders was 2.74% (inactive).

And the toxicity?
Its toxicity is 9.27%.

Which % Hoechst-high responders does the source give for `Cc1ccc(C(=O)NC(=S)Nc2ccccc2C)cc1` here?
Its % Hoechst-high responders is 1.22%.

What about the % tubulin-high responders of the same compound?
The % tubulin-high responders was 1.11% (inactive).

What about the toxicity of the same compound?
Its toxicity is 8.22%.

What does the source list for `COc1ccc(-c2cc(C(=O)NCc3ccco3)no2)cc1OC`?
% Hoechst-high responders: 1.41%; % tubulin-high responders: 1.62% (inactive); toxicity: 8.27%

Which results are given for `COc1ccc(C2=NN(C(=O)CCC(=O)O)C(c3cccs3)C2)cc1OC` (stereo not given)?
% Hoechst-high responders: 0.575%; % tubulin-high responders: 2.36% (inactive); toxicity: 4.5%

Which results are given for `O=C(NNC(=S)NCc1ccco1)C(c1ccccc1)c1ccccc1`?
% Hoechst-high responders: 2.12%; % tubulin-high responders: 1.06% (inactive); toxicity: 3.3%

For `C/C(CC1CC(C)(C)OC1=O)=N/Nc1nc(-c2ccccc2)cs1` (stereo not given), which % Hoechst-high responders is on record?
The % Hoechst-high responders was 2.24%.

And the % tubulin-high responders?
The % tubulin-high responders was 6.39% (inactive).

And the toxicity?
Its toxicity is 11.5%.

Which % Hoechst-high responders does the source give for `COc1cccc2cc(S(=O)(=O)c3ccc(C)cc3)/c(=N/NS(=O)(=O)c3ccc(C)cc3)oc12` here?
Its % Hoechst-high responders is 2.11%.

What about the % tubulin-high responders of the same compound?
The % tubulin-high responders was 3.76% (inactive).

And the toxicity?
The toxicity was 4.71%.

Which % Hoechst-high responders does the source give for `CCc1ccccc1NC(=S)N(CCN1CCCCCC1)Cc1ccco1` here?
Its % Hoechst-high responders is 2.22%.

And the % tubulin-high responders?
The % tubulin-high responders was 4.39% (inactive).

And the toxicity?
Its toxicity is 2.58%.

What does the source list for `CC(C)C(=O)NC(=S)Nc1ccccc1F`?
% Hoechst-high responders: 1.63%; % tubulin-high responders: 3.48% (inactive); toxicity: 5.15%

For `CC(C)CNC(=O)CC(NCC(C)C)C(=O)O` (stereo not given), which % Hoechst-high responders is on record?
Its % Hoechst-high responders is 2.02%.

And the % tubulin-high responders?
Its % tubulin-high responders is 2.59% (inactive).

What about the toxicity of the same compound?
The toxicity was 6.47%.

For `COc1cccc(CN(C)CC(=O)Nc2sc3c(c2C#N)CCC3)c1`, which % Hoechst-high responders is on record?
The % Hoechst-high responders was 1.26%.

What about the % tubulin-high responders of the same compound?
Its % tubulin-high responders is 3.67% (inactive).

And the toxicity?
Its toxicity is 4.57%.

With `O=C(NC1CCCCCC1)c1cccnc1Sc1ccc(Cl)cc1` as the compound, how does the % Hoechst-high responders read?
The % Hoechst-high responders was 1.73%.

What about the % tubulin-high responders of the same compound?
Its % tubulin-high responders is 4.58% (inactive).

What about the toxicity of the same compound?
The toxicity was 7.66%.
